# In paper PMC5540273 (PLoS ONE, 2017):
# Like-named read-outs stand apart in the source and are kept apart here.
# Experiments:
# [1] = test system: AAK1; settings: n = 1
# [2] = test system: ABL1-nonphosphorylated; settings: n = 1
# [3] = test system: ABL1-phosphorylated; settings: n = 1
# [4] = test system: ABL2; settings: concentration: 1 μM, replicates: in singlicate; n = 1
# [5] = test system: ACVR1B; settings: concentration: 1 μM, replicates: in singlicate; n = 1
# [6] = test system: ACVR1; settings: concentration: 1 μM, replicates: in singlicate; n = 1
# [7] = test system: ACVR2A; settings: concentration: 1 μM, replicates: in singlicate; n = 1
# [8] = test system: ACVR2B; settings: concentration: 1 μM, replicates: in singlicate; n = 1
# [9] = test system: ACVRL1; settings: concentration: 1 μM, replicates: in singlicate; n = 1
# [10] = test system: T1, ADCK3; settings: concentration: 1 μM, replicates: in singlicate; n = 1
# T1 construct: gene CABC1
# [11] = concentration: 1 μM, replicates: in singlicate
# 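Also: KINOMEscan kinase panel screen.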
SMILES,"%Inh [1, 11] [%]","%Inh [2, 11] [%]","%Inh [3, 11] [%]",%Inh [4] [%],%Inh [5] [%],%Inh [6] [%],%Inh [7] [%],%Inh [8] [%],%Inh [9] [%],%Inh [10] [%],%Inh ([1]; 1 µM) [%],%Inh ([2]; 1 µM) [%],%Inh ([3]; 1 µM) [%]
c1ccc(-c2n[nH]cc2Nc2ccnc3ccccc23)nc1 [GW694077],82,0,0,0,0,30,0,0,0,3,–,–,–
CN1CCN(CCCNc2nccc(-c3c(-c4ccc(F)cc4)nn4cc(C(F)(F)F)ccc34)n2)CC1 [GW621581],1,0,0,9,83,40,0,0,26,70,–,–,–
Fc1ccc(-c2ncn(C3CCNCC3)c2-c2ccnc(Oc3ccc(-c4ccccc4)cc3)n2)cc1 [SB-245391],14,1,16,1,72,0,19,0,19,0,–,–,–
CNC(=O)c1ccccc1Nc1nc(Nc2ccc(N3CCOCC3)cc2)ncc1Cl.Cl [GSK1576028],–,–,–,95.6,85,95,18,43,42,35,89,98.8,99.6
c1ccc(-c2cnc3nccnn23)cc1 [AH20685],0,0,0,5,0,17,0,0,0,0,–,–,–
O=C(Nc1n[nH]c2cc(-c3ccoc3)ccc12)C1CC1 [SB-738481],45,25,0,0,0,30,19,46,0,0,–,–,–
COc1cc(Nc2nccc(N3CCC(NC(=O)c4cc5ccccc5s4)C3)n2)cc(OC)c1OC (centres unmarked) [GSK1379760],58,0,0,7,0,28,16,11,0,0,–,–,–
Cn1cc(-c2ccc3c(c2)CCN3C(=O)Cc2cccc(Cl)c2)c2c(N)ncnc21 [GSK2606590],30,78,30,53,0,0,0,53,0,0,–,–,–
COc1cc2c(cc1OCCN1CCNCC1)ncc1c3ccc(C#N)cc3[nH]c21,96.2,68,55,8,0,0,0,0,0,13,–,–,–
Cl.Cl.NCC(C(=O)Nc1cc(Br)c(-c2ccnc3[nH]ccc23)s1)c1ccccc1 (centres unmarked) [GSK1269851],78,14,32,35,67,47,0,5,0,65,–,–,–
COc1cccc(NC(=O)NC2CCN(c3ccnc(Nc4cc(OC)c(OC)c(OC)c4)n3)C2)c1 (centres unmarked) [GSK1379763],74,0,0,0,0,0,89,0,0,0,–,–,–
